The values that follow come from publication PMC4336329 (PLoS ONE, 2015).

SMILES strings stand for the structures. Hit rate of the full screen: of about 310,000 compounds, about 14,000 (4.5%) showed an effect of 50% or more. The effect is printed as a negative number. For the sample, strong results were picked, then their nearest neighbours and some compounds at random.
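Also: peak tail current of the secondary pulse compared with the same well before compound.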

The target in the test is human ether-à-go-go-related gene (hERG) potassium channel (human, UniProt Q12809). Put plainly: primary screen, population patch clamp on CHO cells stably expressing hERG; higher = less effect of the substance.
human ether-à-go-go-related gene (hERG) potassium channel, sequence (Q12809 whole entry, looked up): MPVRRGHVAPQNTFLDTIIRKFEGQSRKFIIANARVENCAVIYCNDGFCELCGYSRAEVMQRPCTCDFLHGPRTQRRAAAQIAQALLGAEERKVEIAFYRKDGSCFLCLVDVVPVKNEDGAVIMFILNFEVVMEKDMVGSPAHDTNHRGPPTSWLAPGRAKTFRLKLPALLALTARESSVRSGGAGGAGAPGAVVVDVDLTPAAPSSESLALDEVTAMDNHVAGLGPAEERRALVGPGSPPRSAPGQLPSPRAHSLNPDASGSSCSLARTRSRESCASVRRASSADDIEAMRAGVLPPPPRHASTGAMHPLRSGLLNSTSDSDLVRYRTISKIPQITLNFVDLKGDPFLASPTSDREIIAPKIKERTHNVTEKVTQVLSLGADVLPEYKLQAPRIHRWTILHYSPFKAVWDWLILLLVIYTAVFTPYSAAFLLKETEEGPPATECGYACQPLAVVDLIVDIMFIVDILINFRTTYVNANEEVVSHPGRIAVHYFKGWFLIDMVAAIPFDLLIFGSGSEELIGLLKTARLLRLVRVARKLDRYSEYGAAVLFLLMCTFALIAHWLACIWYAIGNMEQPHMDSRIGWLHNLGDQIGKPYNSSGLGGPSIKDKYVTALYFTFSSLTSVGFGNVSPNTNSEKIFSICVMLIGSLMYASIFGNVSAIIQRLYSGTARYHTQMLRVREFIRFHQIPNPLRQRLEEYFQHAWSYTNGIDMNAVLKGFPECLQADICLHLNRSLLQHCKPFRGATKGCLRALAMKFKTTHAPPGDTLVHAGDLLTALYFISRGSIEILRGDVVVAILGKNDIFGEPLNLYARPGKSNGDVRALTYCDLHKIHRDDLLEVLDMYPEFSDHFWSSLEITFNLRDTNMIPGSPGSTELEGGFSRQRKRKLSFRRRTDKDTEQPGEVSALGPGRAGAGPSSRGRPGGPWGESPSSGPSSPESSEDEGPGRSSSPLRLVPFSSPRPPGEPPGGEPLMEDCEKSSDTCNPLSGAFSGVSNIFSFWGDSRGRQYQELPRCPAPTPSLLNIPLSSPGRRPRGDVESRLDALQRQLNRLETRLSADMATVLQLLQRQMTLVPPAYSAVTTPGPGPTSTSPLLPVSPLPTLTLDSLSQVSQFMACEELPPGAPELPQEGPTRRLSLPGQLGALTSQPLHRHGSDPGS
As to `CCOc1cc(S(=O)(=O)NCCCN2CCOCC2)ccc1F`, the “hERG current change (%, negative = inhibition) at 10uM” value is on record as 3.16%.

In the case of `O=C(NCc1ccco1)c1cc(-c2cccnc2)nc2ccc(Cl)cc12`, the “hERG current change (%, negative = inhibition) at 10uM” value is recorded as -36.3%.

As for `Cn1c(CCNC(=O)C(C)(C)C)nc2ccccc21`, the “hERG current change (%, negative = inhibition) at 10uM” value is given as 16.4%.

On to `CCOC(=O)C1(CC2CCCCO2)CCN(Cc2cc(F)ccc2-n2cccn2)CC1` (centres unmarked), for which the “hERG current change (%, negative = inhibition) at 10uM” value is on record as -57.1%.

`O=C(Cn1nc(-c2ccc(Cl)cc2)ccc1=O)NCCCN1CCN(Cc2ccccc2)CC1`: the “hERG current change (%, negative = inhibition) at 10uM” value is on record as -64.2%.

Turning to `CN1CCN(c2ccccc2NC(=O)c2ccc(-c3ccccc3)cc2)CC1`, the “hERG current change (%, negative = inhibition) at 10uM” value was -31.6%.

As to `COCCN(C(C)=O)c1nnc(-c2cnccn2)s1`, the “hERG current change (%, negative = inhibition) at 10uM” value is listed as 6.11%.

In the case of `Cl.OC(c1ccccc1)(C1CCCCC1)C(CN1CCOCC1)c1ccccc1` (centres unmarked), the “hERG current change (%, negative = inhibition) at 10uM” value is reported as -12.5%.

For the molecule `Nc1cccc(-n2cccc2)c1`, the “hERG current change (%, negative = inhibition) at 10uM” value was 18.5%.

Consider `COc1ccc(C(=O)Nc2nnc(S(=O)(=O)N(C)Cc3ccccc3)s2)cc1`, for which the “hERG current change (%, negative = inhibition) at 10uM” value is on record as 7.21%.

With `CN(CCC#N)C(=O)COC(=O)c1ccc(Cl)c(S(N)(=O)=O)c1`, the “hERG current change (%, negative = inhibition) at 10uM” value is 21.8%.

`COc1ccc(N2CCN(C(=O)Cn3ncc4c([nH]c5ccccc54)c3=O)CC2)cc1`: the “hERG current change (%, negative = inhibition) at 10uM” value amounted to 9.02%.

Consider `CCCC1=Nc2cc(C(=O)NCc3ccco3)ccc2Sc2ccccc21`, for which the “hERG current change (%, negative = inhibition) at 10uM” value was 1.84%.

Consider `Nc1ccc(-n2cnc3cc([N+](=O)[O-])ccc32)cc1`, for which the “hERG current change (%, negative = inhibition) at 10uM” value is 1.35%.

Take `COc1cc(OC)c(C(=O)Nc2cccc(C(C)=O)c2)cc1OC`: the “hERG current change (%, negative = inhibition) at 10uM” value is given as -9.08%.

Turning to `CCOc1ccc(Br)cc1S(=O)(=O)Nc1ccc(C(=O)OCC(=O)N(C)c2ccccc2)cc1`, the “hERG current change (%, negative = inhibition) at 10uM” value was 12.7%.

With `O=c1ccc(-c2ccc(S(=O)(=O)NCC3CCN(Cc4ccccc4F)CC3)s2)n[nH]1`, the “hERG current change (%, negative = inhibition) at 10uM” value is on record as -32.6%.

With `CCc1nn(-c2cc(Oc3cccc4ccccc34)nc(-c3ccccc3)n2)c(N)c1C#N`, the “hERG current change (%, negative = inhibition) at 10uM” value is recorded as 23.3%.

For the molecule `CN(C)CCN(Cc1ccco1)C(=O)c1oc2ccccc2c1NC(=O)COc1ccccc1`, the “hERG current change (%, negative = inhibition) at 10uM” value is reported as -88.7%.

As to `Cc1cc2c(N=NC(=O)C3CC3c3ccccc3)c(O)[nH]c2cc1Br` (centres unmarked), the “hERG current change (%, negative = inhibition) at 10uM” value is 0.687%.

Consider `Cc1ccc(Cl)cc1N1CCN(CCN)CC1`, for which the “hERG current change (%, negative = inhibition) at 10uM” value came out at -0.374%.

Turning to `CN1CCN(C(=O)c2cc3sccc3n2CC(=O)c2ccccc2)CC1`, the “hERG current change (%, negative = inhibition) at 10uM” value is on record as -27.6%.

For `COc1ccccc1N1CCN(C(=O)c2cccc3c(=O)c(C)c(-c4ccccc4)oc23)CC1`, the “hERG current change (%, negative = inhibition) at 10uM” value stood at -31.2%.

In the case of `CCNC(=O)c1ccc2c(c1)C1C3CCC(C3)C1C(c1ccccc1)N2` (centres unmarked), the “hERG current change (%, negative = inhibition) at 10uM” value is -5.8%.

As to `O=C(Nc1c(C(=O)N2CCOCC2)cnn1-c1ccccc1)c1ccc(F)cc1`, the “hERG current change (%, negative = inhibition) at 10uM” value is reported as 13.8%.

As for `Brc1ccc2c(c1)C(OC1CN3CCC1CC3)c1ccccc1CS2.O=C(O)/C=C\C(=O)O` (centres unmarked), the “hERG current change (%, negative = inhibition) at 10uM” value is -71.4%.

Turning to `O=[N+]([O-])c1cccc(-c2nc3ccc([N+](=O)[O-])cc3[nH]2)c1`, the “hERG current change (%, negative = inhibition) at 10uM” value was 8.34%.

Turning to `CC(=O)N1N=C(c2ccc(C)cc2)OC1c1cccnc1` (centres unmarked), the “hERG current change (%, negative = inhibition) at 10uM” value is 8.57%.

With `COc1cc(C(=O)NC(=S)NNC(=O)c2ccc3c(c2)OCO3)cc(OC)c1OC`, the “hERG current change (%, negative = inhibition) at 10uM” value is given as 8.08%.

Take `CN1CCN(C(=O)CSc2ccc(Cl)cc2)CC1`: the “hERG current change (%, negative = inhibition) at 10uM” value is recorded as 6.35%.

Take `Cc1cccc(CC2CC(=O)N(c3ccc([N+](=O)[O-])cc3)C2=O)c1` (centres unmarked): the “hERG current change (%, negative = inhibition) at 10uM” value is listed as -53.3%.

`COc1ccccc1C1CCN(Cc2ccccc2)CC1`: the “hERG current change (%, negative = inhibition) at 10uM” value is -34.5%.

For `CCc1nnc(NC(=O)CSc2nnc(C(C)NC(=O)c3ccccc3F)n2C)s1` (centres unmarked), the “hERG current change (%, negative = inhibition) at 10uM” value is reported as 9.22%.

As for `COC(=O)c1ccc(-n2nnnc2SCC(=O)Nc2cc(OC)ccc2OC)cc1`, the “hERG current change (%, negative = inhibition) at 10uM” value worked out at 2.37%.

With `COc1ccccc1N(CC(=O)Nc1ccc(F)c(F)c1)S(C)(=O)=O`, the “hERG current change (%, negative = inhibition) at 10uM” value was found to be -1.01%.

For the molecule `CC(=O)Nc1ccc2nc(CN3CCN(Cc4ccc(F)cc4)C(CCO)C3)ccc2c1` (centres unmarked), the “hERG current change (%, negative = inhibition) at 10uM” value was -28.8%.

With `COc1ccc(S(=O)(=O)CC(=O)c2cc3cccc(C)c3oc2=O)cc1`, the “hERG current change (%, negative = inhibition) at 10uM” value is reported as 5.51%.

As to `Clc1ccc(-c2ncc3ccccn23)cc1`, the “hERG current change (%, negative = inhibition) at 10uM” value was -4.95%.

With `Cc1nn(C(C)C(=O)NC(C)CCc2ccccc2)c(=O)c2cc3occc3n12` (centres unmarked), the “hERG current change (%, negative = inhibition) at 10uM” value was -13.7%.

On to `CCOc1ccccc1N1CCN(Cc2cn[nH]c2-c2ccc(F)cc2)CC1`, for which the “hERG current change (%, negative = inhibition) at 10uM” value is recorded as -72.3%.

With `Cc1cc(=O)oc2cc(Oc3ccc(C(N)=O)cc3[N+](=O)[O-])ccc12`, the “hERG current change (%, negative = inhibition) at 10uM” value came to -20.7%.

Consider `CN1CC(=O)N=C1N.Cl`, for which the “hERG current change (%, negative = inhibition) at 10uM” value is listed as -50.1%.

As for `Cn1c(=O)[nH]c(=O)c2c1nc(Br)n2Cc1cccc(Br)c1`, the “hERG current change (%, negative = inhibition) at 10uM” value is listed as 15.1%.

As for `O=C(C[n+]1cc(-c2ccc(Cl)cc2)n2c1CCC2)Nc1nc(-c2ccc(F)cc2)cs1.[Cl-]`, the “hERG current change (%, negative = inhibition) at 10uM” value is -48.4%.
